Screens: PubChem BioAssay, several laboratories
Rce1 inh – yeast Ras-converting enzyme inhibition; Q03530; yeast membranes, quenched prenylated peptide cleavage fluorescence; calls only; 290,000 compounds, 0.27% hits; AID 2563;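 active means fall in fluorescence gain of 50% or more versus controls, with final raw signal at or below 3038400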;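 further: plate controls were neutral control wells for no effect and wells lacking membranes for full effect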
PLCg1 inh – blocks human PLC-gamma1 enzyme activity; P19174; purified PLC-gamma1, fluorogenic substrate, fluorescence; inhibition, % at 12.2 µM; 370,000 compounds, 0.84% hits; in the data active means inhibition above about 9.5%
M18AAP inhibitor – blocks P. falciparum M18 aspartyl aminopeptidase; recombinant PfM18AAP, H-Glu-NHMec fluorogenic cleavage; 290,000 compounds, 1.2% hits; inhibition, % at 7.35 µM;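 active means inhibition above the campaign mean inhibition over all tested compounds plus 3 SD, cut at about 28% in these data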;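 further: 0% = plate median of test compound wells and 100% = 2 mM ZnCl2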
GC-B act – GC-B (human) receptor activation | P20594 | activation, % at 10 µM | 370,000 compounds, 0.11% hits | AID 1920062 | HEK293-GC-B cells, CNP EC30, cGMP TR-FRET; 0% at EC30 CNP, 100% saturating CNP;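 active means activation at 10 µM reaching about 35% in either raw or pattern-adjusted values, limit read from the data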
NPR1 activator – GC-A (human) enzyme activation. P16066. HEK293 GC-A cells, cGMP TR-FRET, EC30 ANP; 0% at EC30 ANP, 100% saturating ANP. activation, % at 10 µM. 370,000 compounds, 0.14% hits. AID 1671463; in the data active means activation above about 40%
PLCb3 inh – inhibitors of human phospholipase C beta3; inhibition, % at 12.2 µM; Purified PLC-beta3, fluorogenic substrate, fluorescence; Q01970; 370,000 compounds, 0.18% hits; in the data active means inhibition above about 11%;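 further: 0% = median of compound wells on plate and 100% = full blocker control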
An asterisk follows results filed as active. This is a sample that favours compounds with a hit; in the whole collection about 2.2% have one here.

How did Fc1cccc(F)c1Cn1ccc2ccc(-c3ccc4ccn(Cc5c(F)cccc5F)c4c3)cc21 do in these assays?
PLCg1 inh: -5; GC-B act: 4; NPR1 activator: 1; PLCb3 inh: -2

How did O=C(CN1C(=O)NC2(CCCCC2)C1=O)Nc1ccc2c(c1)OCCCO2 do in these assays?
PLCg1 inh: 9.6*; GC-B act: -2; NPR1 activator: -4; PLCb3 inh: -1

Results for O=C(COC(=O)c1ccc2c(c1)OCO2)NCc1ccc2c(c1)OCO2 ?
Rce1 inh: inactive; PLCg1 inh: 5; M18AAP inhibitor: 0; GC-B act: 5; NPR1 activator: 1; PLCb3 inh: -2

Results for C[C@@H]1CN([C@@H](C)CO)C(=O)CCCn2nncc2CO[C@H]1CN(C)CC1CC1 ?
PLCg1 inh: 3; GC-B act: -1; NPR1 activator: 5; PLCb3 inh: 0

What do the screens show for `CCN1Cc2nnn(CC3CCCCC3)c2-c2ccccc2S1(=O)=O`?
PLCg1 inh: -1; GC-B act: -5; NPR1 activator: -7; PLCb3 inh: 1

What do the screens show for `CN1C(=O)c2cccc(NC(=O)C3CCCCC3)c2C1=O`?
Rce1 inh: inactive; PLCg1 inh: -37; M18AAP inhibitor: -15; GC-B act: 55*; NPR1 activator: 1; PLCb3 inh: -49

Results for C[C@@H]1COc2cc(N3CCN(Cc4ccccc4F)CC3)ccc2S(=O)(=O)N1 ?
PLCg1 inh: 9.8*; GC-B act: 1; NPR1 activator: 0; PLCb3 inh: 5

What do the screens show for `CC(=O)N1CCc2c1cccc2S(=O)(=O)NC(CC(C)C)C(=O)Nc1ccc(F)cc1Cl` (stereo not given)?
PLCg1 inh: 1; GC-B act: 2; NPR1 activator: 4; PLCb3 inh: 0

What do the screens show for `C[C@H]1COc2c(N3CCN(C)CC3)c(F)cc3c(=O)c(C(=O)O)cn1c23`?
Rce1 inh: active; PLCg1 inh: inactive; M18AAP inhibitor: 7; GC-B act: 1; NPR1 activator: 4; PLCb3 inh: inactive

Results for Cc1[nH]nc(-c2ccc(O)c(C)c2O)c1Oc1ccccc1 ?
Rce1 inh: inactive; PLCg1 inh: 0; M18AAP inhibitor: 9; GC-B act: 0; NPR1 activator: 79*; PLCb3 inh: -1

How did CC(=O)c1csc(-c2cccc(-c3nc4ccc(Cl)cn4c3NC3CCCCC3)c2)c1 do in these assays?
Rce1 inh: inactive; PLCg1 inh: -2; GC-B act: 56*; NPR1 activator: 51*; PLCb3 inh: -2

How did Cc1cccc(OCc2nnc(SCC(=O)OC3CCCCC3)o2)c1 do in these assays?
Rce1 inh: inactive; PLCg1 inh: 1; M18AAP inhibitor: 5; GC-B act: -2; NPR1 activator: 60*; PLCb3 inh: 5

How did S=C1NCN(CC2CC2)CN1 do in these assays?
PLCg1 inh: 0; GC-B act: -3; NPR1 activator: 0; PLCb3 inh: -1

Results for O=C(c1ccc2ncsc2c1)N1CCCCC1 ?
Rce1 inh: inactive; PLCg1 inh: 3; M18AAP inhibitor: -1; GC-B act: -3; NPR1 activator: 3; PLCb3 inh: -7

How did CC(=O)C(C)Oc1ccc2c3c(c(=O)oc2c1)CCCC3 (stereo not given) do in these assays?
Rce1 inh: active; PLCg1 inh: -47; M18AAP inhibitor: -2; GC-B act: 0; NPR1 activator: -1; PLCb3 inh: -62

Results for COc1cc(/C=N/Nc2cc(C)nc(NS(=O)(=O)c3ccc(C)cc3)n2)ccc1O ?
PLCg1 inh: -65; M18AAP inhibitor: 30*; GC-B act: 3; NPR1 activator: -4; PLCb3 inh: -68

How did COc1cccc(CNc2nc3nc(C)cc(C)n3n2)c1 do in these assays?
Rce1 inh: active; PLCg1 inh: -19; M18AAP inhibitor: 10; GC-B act: 0; NPR1 activator: 0; PLCb3 inh: -20

What do the screens show for `CC(=O)C1C(=O)c2c(cccc2[N+](=O)[O-])C1=Nc1ccc(S(N)(=O)=O)cc1` (stereo not given)?
Rce1 inh: inactive; PLCg1 inh: -2; M18AAP inhibitor: 31*; GC-B act: -3; NPR1 activator: -2; PLCb3 inh: -3

How did Cc1nc2c(N=Nc3ccccc3F)c(N)nn2c(N)c1C#N do in these assays?
Rce1 inh: inactive; PLCg1 inh: 2; M18AAP inhibitor: -9; GC-B act: -2; NPR1 activator: 43*; PLCb3 inh: -4

Results for O=C1CC(c2ccco2)CC(O)=C1C=NCC1NCCc2ccccc21 (stereo not given) ?
Rce1 inh: inactive; PLCg1 inh: -20; M18AAP inhibitor: 29*; GC-B act: 3; NPR1 activator: 2; PLCb3 inh: -26

Results for N#C/C(=C\c1cccc(O)c1)C(=O)N1CCCCC1 ?
Rce1 inh: inactive; PLCg1 inh: -3; M18AAP inhibitor: 12; GC-B act: 3; NPR1 activator: 5; PLCb3 inh: -7

How did FC(F)(F)Oc1ccc(Cn2ccc3ccc(-c4ccc5ccn(Cc6ccc(OC(F)(F)F)cc6)c5c4)cc32)cc1 do in these assays?
PLCg1 inh: -58; GC-B act: -3; NPR1 activator: -5; PLCb3 inh: -69

What do the screens show for `O=C(c1cccs1)n1ccc2ccc(-c3ccc4ccn(C(=O)c5cccs5)c4c3)cc21`?
PLCg1 inh: -21; GC-B act: 4; NPR1 activator: -1; PLCb3 inh: -29

Results for CC(C)[C@H](NC(=O)OCc1ccccc1)C(=O)OCC(=O)Nc1c(F)cccc1F ?
Rce1 inh: active; PLCg1 inh: 1; M18AAP inhibitor: 0; GC-B act: 1; NPR1 activator: -2; PLCb3 inh: 5

Results for COc1cccc(Nc2nc(C)nc3c2oc2ccccc23)c1 ?
Rce1 inh: active; PLCg1 inh: -81; M18AAP inhibitor: 1; GC-B act: 9; NPR1 activator: 9; PLCb3 inh: -108

How did CC(=O)C1=C(C)OC2(O)c3ccccc3C(=O)C12O (stereo not given) do in these assays?
Rce1 inh: inactive; PLCg1 inh: 5; M18AAP inhibitor: 1; GC-B act: 0; NPR1 activator: 5; PLCb3 inh: -7

Results for Cc1ccc(C(=O)CCS(=O)(=O)c2ccc(Cl)cc2)cc1 ?
Rce1 inh: inactive; PLCg1 inh: -1; M18AAP inhibitor: -38; GC-B act: -10; NPR1 activator: 52*; PLCb3 inh: -10

How did Cc1cc(-c2n[nH]c(=S)n2N=Cc2ccc(O)cc2)n[nH]1 do in these assays?
PLCg1 inh: 6; GC-B act: -5; NPR1 activator: 3; PLCb3 inh: 6
